Screening results from PubChem.
DRV1 agonist: qHTS for Agonists of Human Resolvin D1 Receptor DRV1. hit rate 2.5% among 48,000. Probable G-protein coupled receptor 32 (Homo sapiens), O75388. activation, % at 76.9 µM. CHO-K1 GPR32 beta-arrestin PathHunter luminescence, 90 min; zero percent set by DMSO-only wells. AID 1346428, 2018;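 active means activation of at least 60% and not above a set upper limit, about 1 call in 100 departs from these limits; inconclusive means activation of 40% to 60%, or above that upper limit; inactive means activation under 40%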; further: 0% is about no effect
Target sequence (O75388 whole entry, looked up): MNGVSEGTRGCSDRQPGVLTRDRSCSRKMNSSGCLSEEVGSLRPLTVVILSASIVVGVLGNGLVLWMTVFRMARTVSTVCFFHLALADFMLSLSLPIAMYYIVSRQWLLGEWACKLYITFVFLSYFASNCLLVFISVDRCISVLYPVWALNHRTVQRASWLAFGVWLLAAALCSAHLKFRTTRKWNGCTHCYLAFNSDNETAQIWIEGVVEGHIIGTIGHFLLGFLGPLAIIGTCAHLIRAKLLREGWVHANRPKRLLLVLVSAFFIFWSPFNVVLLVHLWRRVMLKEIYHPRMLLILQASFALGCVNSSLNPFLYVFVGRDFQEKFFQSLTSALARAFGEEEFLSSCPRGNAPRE
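Readings come from a cell-based beta-arrestin complementation format: CHO-K1 GPR32 stable cells (2,500/well) treated 90 min with compounds, then beta-Gal substrate added for 1 h before chemiluminescence imaging.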
B2AR arrestin ag: qHTS assay of beta-arrestin-biased ligands of beta2-adrenergic receptor: NCGC Sytravon Library Screen; Beta-2 adrenergic receptor (Homo sapiens), P07550; HTLA Tango cells, beta-arrestin recruitment, luciferase luminescence, 18 h; Potency, µM (highest dose often 46.1 µM), most hits filed as activators; 44,000 tested, under 10 active;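 further: potency means the concentration at half of the fitted maximal effect; 0% = DMSO and full agonism = EC100 isoproterenol or metaproterenol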
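First, Tango cells carrying beta2-AR and beta-arrestin fusions received compound up to 46 microM. After 18 hr at 37 degrees C, luciferase substrate was added for 15 minutes, then luminescence gave %Activity for curve fitting.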
GALK inh: qHTS Assay for Inhibitors of Human Galactokinase (GALK): NCGC Sytravon Library Screen | P51570 | recombinant GALK, Kinase-Glo ATP luminescence, 1 h | Potency, µM (highest dose often 57.5 µM), for inactives: top-dose activity, negative = inhibition, most hits filed as inhibitors | 44,000 tested, under 10 active | AID 1347072, 2019;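 further: plate controls were full GALK reaction for no effect and reaction lacking GALK for full effect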
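Luminescent ATP-depletion readout (Kinase-Glo Plus, 10 min) after 1 h RT reaction of 5 nM GALK, 35 uM ATP, 100 uM galactose, pH 8.0 HEPES buffer. Decreased kinase activity scored as inhibition.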
TSG101-PTAP inh: qHTS Validation Assay for Inhibitors of HIV-1 Budding by Blocking the Interaction of PTAP/TSG101: Sytravon Library Screen; Fluorescence polarization, FITC-PTAP peptide/Tsg101, 20 min; AID 1347069, 2019; Potency, µM (titrated, usually from 115 µM), usual class: inhibitors; 44,000 tested, under 10 active; further: potency means the concentration at half of the fitted maximal effect; 0% is about no effect
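Fluorescence polarization: Tsg101 binding domain (10 uM final) in 10 mM HEPES pH 7.5, 0.15 M NaCl, 0.01% Tween 20, 3 mM EDTA, 0.1 mM TCEP; compounds pinned; FITC-PTAP peptide 50 nM final; 20 min, r.t.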
FH mod: Identification of activators of human fumarate hydratase by quantitative high-throughput screening; Potency, µM (top dose mostly 79.9 µM), inactives show at the highest dose activity change, negative = inhibition, hits mostly inhibitors; hit rate 0.22% among 54,000; FH coupled MDH/diaphorase resazurin fluorescence, 15 min; Fumarate hydratase, mitochondrial (Homo sapiens), P07954; AID 1347055, 2019; further: potency means the concentration at half of the fitted maximal effect; on the % scale 0 is the no-effect control and ±100 the full control effect; the screen sought activators but most active calls are inhibition curves; nearly all actives have a fitted effect of over 45% in size
NTMT1 inhibitor: Primary qHTS for Inhibitors of N-terminal methyltransferase 1 (NTMT1): MTaseGlo Assay; N-terminal Xaa-Pro-Lys N-methyltransferase 1 (Homo sapiens), Q9BV86; NTMT1 MTase-Glo SAH luminescence, purified enzyme; Potency, µM (top dose mostly 114 µM), without a hit: at the top dose activity change, negative = inhibition, usual class: inhibitors; hit rate 2.5% among 59,000; AID 1645870, 2021;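 further: potency means the concentration at half of the fitted maximal effect; plate controls were DMSO vehicle for no effect and no enzyme for full effect; nearly all actives have a fitted effect of over 65% in size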
Target sequence (Q9BV86 whole entry, looked up): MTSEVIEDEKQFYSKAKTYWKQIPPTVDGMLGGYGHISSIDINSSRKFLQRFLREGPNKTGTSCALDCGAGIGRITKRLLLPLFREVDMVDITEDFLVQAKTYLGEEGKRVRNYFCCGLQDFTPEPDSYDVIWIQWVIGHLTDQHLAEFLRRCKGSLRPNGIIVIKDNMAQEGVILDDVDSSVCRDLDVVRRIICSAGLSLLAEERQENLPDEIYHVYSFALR
Numbers without * were called inactive; i = inactive; ? = inconclusive; nt = not tested or not shown; ! = repeats disagree; [ ] = remark or other dose. Only some compounds are listed: those with a hit (about 3.7% of all), similar ones and a draw of the others. Unless noted, the call rests on the fitted dose curve; in most records, active means well fitted curve in the direction sought with a large enough effect; inconclusive means small, poorly fitted or top-dose-only effect, or another doubt; inactive means no such curve, though single readings can be large; an effect the other way counts as inactive or inconclusive.

SMILES	DRV1 agonist	B2AR arrestin ag	GALK inh	TSG101-PTAP inh	FH mod	NTMT1 inhibitor
Cc1cccc(-n2nc(C)c3c2NC(=O)CSC3c2ccccc2Cl)c1 (stereo not drawn)	63.2*	i	1.8%	i	-15.2%	4.2%
Clc1ccc(C(c2ccc(Cl)cc2)n2cc[n+](CC(OCc3ccc(Cl)cc3Cl)c3ccc(Cl)cc3Cl)c2)cc1 (stereo not drawn)	-3.5	nt	nt	nt	?	30.4µM*
Clc1ccc(COC(Cn2ccnc2)c2ccc(Cl)cc2Cl)cc1 (stereo not drawn)	-65.6	nt	nt	nt	5.0%[53.3 µM]	4.1%
COc1ccc(Cc2nccc3cc(OC)c(OC)cc23)cc1OC	118.8*!	nt	nt	nt	-0.9%[53.3 µM]	-4.5%
COc1ccc2c(c1OC)CN1CCc3cc4c(cc3C1C2)OCO4 (stereo not drawn)	68.5*	nt	nt	nt	?	-1.4%
CC1Oc2cc3c(-c4c(O)cc(O)c5c(O)c6c(cc45)OC(C)C(C)C6=O)c(O)cc(O)c3c(O)c2C(=O)C1C (stereo not drawn)	nt	nt	nt	nt	?	17.8µM*
CNc1ccc2oc(C[C@H]3O[C@@]4(CC[C@H]3C)O[C@H](C(C)C(=O)c3ccc[nH]3)[C@H](C)C[C@H]4C)nc2c1C(=O)O (stereo partly drawn)	nt	nt	nt	nt	-15.4%	?
CC/C=C/C=C/C1(C)OC(OC)=C(C(=O)C2C(C)C(=O)c3cc(OC)c(O)c(O)c3C2(C)O)C1=O (stereo not drawn)	nt	nt	nt	nt	-13.3%[53.3 µM]	9.4%[29.8 µM]
CC(N[C@H]1C[C@@H]1c1ccccc1)c1ccc2c(c1)OCCO2 (stereo partly drawn)	nt	nt	nt	nt	nt	-8.0%
CCc1[nH]c2ccc(OC)cc2c1CCN(C)C	nt	nt	nt	nt	5.6%	?
CN1C[C@H](CNC(=O)OCc2ccccc2)C[C@@H]2c3cccc4c3c(cn4C)C[C@H]21	79.5*!	nt	nt	nt	-23.9%[53.3 µM]	-18.3%[57.5 µM]
C[C@@]12OC(=O)[C@]1([C@@H](O)[C@@H]1C=CCCC1)NC(=O)[C@@H]2CCCl	nt	nt	nt	nt	nt	-14.8%
CN(N=O)c1cc(O)ccc1O	23.7	nt	nt	nt	2.24µM*	nt
COc1ccc2c(c[n+](C)c3c4cc5c(cc4ccc23)OCO5)c1OC	66.5*	nt	nt	nt	?	4.6%
CCN(CC)C(=O)N[C@@H]1C=C2c3cccc4[nH]cc(c34)C[C@@H]2N(C)C1	63.6*	nt	nt	nt	5.5%[53.3 µM]	-13.2%[57.5 µM]
C[C@]12CC[C@@H]3c4ccc(OC(=O)N(CCCl)CCCl)cc4CC[C@H]3[C@@H]1CC[C@@H]2O	-0.2	nt	nt	nt	-16.1%[53.3 µM]	22.4µM*
Nc1ccn(CC(CO)OCP(=O)(O)O)c(=O)n1 (stereo not drawn)	nt	nt	nt	nt	-1.0%	17.2%
Cc1c(N)nc([C@H](CC(N)=O)NC[C@@H](N)C(N)=O)nc1C(=O)N[C@H](C(=O)N[C@@H](C)[C@H](O)[C@@H](C)C(=O)N[C@@H](C(=O)NCCc1nc(-c2nc(C(=O)NCCC[S+](C)C)cs2)cs1)[C@@H](C)O)C(O[C@H]1O[C@H](CO)[C@H](O)[C@@H](O)[C@H]1O[C@H]1O[C@H](CO)[C@@H](O)[C@H](OC(N)=O)[C@@H]1O)c1cnc[nH]1 (stereo partly drawn)	nt	nt	nt	nt	nt	25.7%[57.5 µM]
C[C@]12C/C(=C/O)C(=O)C[C@@H]1CC[C@@H]1[C@@H]2CC[C@@]2(C)[C@H]1CC[C@]2(C)O	89.0*	nt	nt	nt	-0.2%[53.3 µM]	?
CCCN1CCc2cccc3c2[C@H]1Cc1ccc(O)c(O)c1-3	4.4	nt	nt	nt	7.94µM*	nt
C[C@]12COC(=O)C[C@@H]1CC[C@@H]1[C@@H]2CC[C@@]2(C)[C@H]1CC[C@]2(C)O	nt	nt	nt	nt	nt	2.1%
CC[C@@H](CO)NC(=O)[C@@H]1C=C2c3cccc4c3c(cn4C)C[C@H]2N(C)C1	0.2	nt	nt	nt	-1.9%[53.3 µM]	-25.0%[57.5 µM]
CC[C@]1(O)CC[C@H]2[C@@H]3CCC4=CCCC[C@@H]4[C@H]3CC[C@@]21C	?	nt	nt	nt	-8.8%[53.3 µM]	12.6µM*
C=C1C(=O)CC2OC2(C)CC2OC(=O)C(=C)C2C(O)C1OC(=O)/C(C)=C\C (stereo not drawn)	nt	nt	nt	nt	-1.0%[53.3 µM]	-6.5%[29.8 µM]
CN1CCc2cc3c(cc2C1C1OC(=O)c2c1ccc1c2OCO1)OCO3 (stereo not drawn)	nt	nt	nt	nt	9.3%[53.3 µM]	-5.0%[29.8 µM]
SMILES	DRV1 agonist	B2AR arrestin ag	GALK inh	TSG101-PTAP inh	FH mod	NTMT1 inhibitor
COC1CC(OC2CCC3(C=O)C(CCC4C3CCC3(C)C(C5=CC(=O)OC5)CCC43O)C2)OC(C)C1O (stereo not drawn)	nt	nt	nt	nt	8.1%[53.3 µM]	5.6%[29.8 µM]
CC[C@@H]1[C@@H](C)O[C@@](O)([C@@H](C)[C@H](O)[C@H](C)[C@H]2OC(=O)C=CC=C[C@@H](C)[C@@H]([C@@H](C)[C@@H](O)[C@H](C)[C@@]3(O)C[C@H](O[C@H]4C[C@H](O)[C@H](O)[C@H](C)O4)[C@H](CC)[C@@H](C)O3)OC(=O)C=CC=C[C@@H]2C)C[C@H]1O[C@H]1C[C@H](O)[C@H](O)[C@H](C)O1	nt	nt	nt	nt	-3.2%[53.3 µM]	-13.8%[57.5 µM]
O=c1oc2ccccc2c(O)c1C(CC(O)c1ccc(-c2ccc(Br)cc2)cc1)c1ccccc1 (stereo not drawn)	82.3*	nt	nt	nt	?	89.1µM*
CCOC(=O)c1c(C(C#N)=CN)c2ccc(Cl)c(Cl)c2n1C	nt	nt	nt	nt	10.6%[53.3 µM]	79.4µM*
Cc1c(P(=S)(c2ccccc2)c2ccccc2)[n+]2ccccc2n1C	nt	nt	nt	nt	nt	15.8µM*!
CO/C1=C\C(C)=C\[C@@H](C)[C@@H](O)[C@@H](C)C/C(C)=C/C=C/[C@H](OC)[C@@H]([C@@H](C)[C@@H](O)[C@H](C)[C@@]2(O)C[C@@H](O)[C@H](C)[C@@H](C(C)C)O2)OC1=O	nt	nt	nt	nt	3.3%[20.6 µM]	-18.6%[12.6 µM]
C=C[C@@H]1CN2CCC1C[C@H]2[C@H](O)c1ccnc2ccccc12 (stereo partly drawn)	nt	nt	nt	nt	-0.3%[53.3 µM]	-0.1%[57.5 µM]
Cc1c(C(c2ccc(F)cc2)c2c(O)c3ccccc3oc2=O)c(=O)n(-c2ccccc2)n1C (stereo not drawn)	7.3	i	-0.8%	i	3.8%	9.4%
N#C/C(=C/c1ccc(O)c(O)c1)C(N)=S	-46.0	nt	nt	nt	12.6µM*!	?
CCN1C[C@@]2(COC)C3[C@@H](OC)C4[C@H]1C3([C@@H]1C[C@@]3(O)[C@H](OC(=O)c5ccccc5)[C@@H]1[C@]4(OC(C)=O)[C@@H](O)[C@@H]3OC)[C@H](OC)C[C@H]2O	nt	nt	nt	nt	-22.7%[53.3 µM]	nt
